According to PubChem BioAssay (EPA / NIEHS):
Records with an inconclusive call do not appear. Active and inactive are the calls of the source. Rule for the calls, unless noted: active = hit-call score of the fitted dose curve at least 0.9, where 1 is the maximum; inactive = score below 0.9.

Tests used:
[1] = CCTE_Shafer_MEA_acute_firing_rate_mean: CCTE's Neural Acute Assay for Mean Firing Rate, Shafer Lab (AID 2284009);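 note: analyzed for loss of signal so actives lower firing rate relative to DMSO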
Procedure, shortened: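 Spontaneous spiking of primary rat cortical networks, DIV 13/15, 37 C. Compound 0.03-40 uM, n ≥3 wells; 40 min baseline vs 40 min treated. Endpoint fitted in loss-of-signal direction against DMSO.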

[2] = CCTE_Shafer_MEA_acute_burst_number: CCTE's Neural Acute Assay for Single-Electrode Bursts, Shafer Lab (AID 2284013)
Procedure, shortened: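 Burst totals were derived with adaptive spike detection (8x rms threshold) on filtered signals from rat cortical cultures; change relative to pre-treatment baseline after 40-min compound exposure (0.03-40 uM) was fitted in the negative direction against DMSO.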

[3] = CCTE_Shafer_MEA_acute_burst_duration_mean: CCTE's Neural Acute Assay for Mean Burst Duration, Shafer Lab (AID 2284014);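 note: hits are decreases in mean burst duration relative to DMSO controls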
Procedure, shortened: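 Acute exposure of mature rat cortical networks (DIV 13 or 15) grown on microelectrode arrays to 0.03-40 uM compound. Mean burst duration compared with the 40-min pre-dose baseline over a 40-min post-dose recording at 37 C.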

[4] = CCTE_Shafer_MEA_acute_per_burst_spike_number_mean: CCTE's Neural Acute Assay for Average Number of Spikes Per Burst, Shafer Lab (AID 2284015);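 note: hits are decreases in mean spikes per burst versus baseline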
Procedure, shortened: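 Read-out: percent change in mean spikes per burst, each well's post-exposure 40-min recording versus its own 40-min baseline. Rat cortical cultures, DIV 13 or 15, compounds 0.03-40 uM; DMSO is negative control, loss-of-signal fitting.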

[5] = CCTE_Shafer_MEA_acute_interburst_interval_mean: CCTE's Neural Acute Assay for Mean Interburst Interval, Shafer Lab (AID 2284016);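 note: percent change of mean interburst interval versus each well's own pre-dose baseline; curves fitted for decrease in interburst interval relative to DMSO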
Procedure, shortened: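 Rat cortical cultures, DIV 13/15; 20 min equilibration, 40 min baseline, compound 0.03-40 uM, 40 min re-recording, 37 C. Spikes detected at 8x rms noise (300-5000 Hz band-pass). Endpoint: % change in interburst interval, fitted in loss direction vs DMSO.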

[6] = CCTE_Shafer_MEA_acute_burst_percentage_mean: CCTE's Neural Acute Assay for Percentage of Spikes in a Burst, Shafer Lab (AID 2284017);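 for AC50: curve fitted for loss of signal so potency reflects decreased burst percentage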
Procedure, shortened: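 Rat cortical cultures, DIV 13/15, 37 C. Spikes detected at 8x rms noise (300-5000 Hz band-pass). Burst spikes/total spikes averaged across electrodes per well; % change post- vs pre-treatment (40 min each), loss-of-signal fit vs DMSO.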

[7] = CCTE_Shafer_MEA_acute_burst_percentage_std: CCTE's Neural Acute Assay for Standard Deviation of Burst Percentage, Shafer Lab (AID 2284018);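 note: fitted in the negative direction so actives lower burst percentage SD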
Procedure, shortened: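 Primary rat cortical neurons on 16-electrode MEA wells were recorded 40 min at baseline (DIV 13 or 15), then 40 min after compound (0.03-40 uM), at 37 C. Well value is SD across electrodes of spikes-in-bursts/total spikes; endpoint is percent change, DMSO-referenced.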

[8] = CCTE_Shafer_MEA_acute_per_network_burst_spike_number_std: CCTE's Neural Acute Assay for Standard Deviation of Number of Spikes in a Network Burst, Shafer Lab (AID 2284020);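 note: fitted for decrease in spike-number SD versus DMSO so actives lower it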
Procedure, shortened: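 Acute MEA exposure, rat cortical neurons, 0.03-40 uM. Per-well % change versus own baseline; DMSO as negative control.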

[9] = CCTE_Shafer_MEA_acute_network_burst_percentage: CCTE's Neural Acute Assay for Percentage of Network Bursts, Shafer Lab (AID 2284022);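 note: curves fitted for loss so actives lower network burst percentage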
Procedure, shortened: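 On DIV 13 or 15, at least three wells of rat cortical neurons per compound are dosed at 0.03-40 uM. Spontaneous firing is detected at 8x rms noise for 40 min before and after dosing at 37 C. The percent change in network-burst spike share is reported.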

[10] = CCTE_Shafer_MEA_acute_cross_correlation_area: CCTE's Neural Acute Assay for Area of Cross Correlation, Shafer Lab (AID 2284024);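 note: rat primary cortical neuron networks on 48-well MEA at DIV 13 or 15 with 40 min exposure; area under pooled inter-electrode spike cross-correlation near zero lag as percent change from own baseline; curves fitted for loss of cross-correlation area so actives lower synchrony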
Procedure, shortened: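 Extracellular recordings from cultured rat cortical neurons measure network synchrony as cross-correlation area; each well's post-compound value (0.03-40 uM, 40 min) is compared with its own 40 min baseline to give percent change.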

[11] = CCTE_Shafer_MEA_acute_cross_correlation_HWHM: CCTE's Neural Acute Assay for Cross Correlation at Half Width at Half Maximum, Shafer Lab (AID 2284026);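 note: spontaneous network firing of rat primary cortical neurons on multiwell microelectrode arrays; percent change per well from pre-dose baseline in spike cross-correlogram half width; hits are a decrease in cross-correlogram half width relative to DMSO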
Procedure, shortened: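 Percent change in cross-correlogram half width at half maximum, narrower meaning more synchrony, was derived per well from paired 40-min recordings before and during exposure to 0.03-40 uM compound in rat cortical cultures at 37 C.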

[12] = CCTE_Shafer_MEA_acute_synchrony_index: CCTE's Neural Acute Assay for Synchrony, Shafer Lab (AID 2284027);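 note: network synchrony index of spontaneous spiking in primary rat cortical neurons on MEAs; fitted for loss of signal so actives lower synchrony relative to DMSO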
Procedure, shortened: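 Rat cortical cultures, DIV 13/15; spikes detected at 8x rms noise, 300-5000 Hz band-pass. Compound 0.03-40 uM, ≥3 wells; 40-min pre- and post-exposure recordings, 37 C. Readout: % change in synchrony index; loss-of-signal fit vs DMSO.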

[13] = molecular target: Ratio of Nucleoli Translocation and Cytoplasm, AR (gene 367) (UniProt P10275); assay: UPITT_HCI_U2OS_AR_TIF2_Nucleoli_Cytoplasm_Ratio_Antagonist: University of Pittsburgh U2OS Androgen Receptor-Transcriptional Intermediary Factor 2 (AR-TIF2) Antagonism High Content Imaging Assay for Ratio of Nucleoli Translocation and Cytoplasm (AID 2283999; active = hit-call score of the fitted dose curve at least 0.9, where 1 is the maximum;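 note: antagonists lower the DHT-driven ratio of nucleolar to cytoplasmic red signal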)
Procedure, shortened: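 Read-out is the ratio of nucleolar to cytoplasmic AR-RFP fluorescence, imaged by high-content microscopy in U2OS cells coexpressing TIF2-GFP. Single-point 20 uM screen, triplicate confirmation, then 0.195–50 uM dose response; activity referenced to DHT baseline.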

[14] = CCTE_Harrill_HTTr_Viability_MCF7: CCTE's 6-hour Cell Viability Assessment for the High-Throughput Transcriptomics (HTTr) Platform, in MCF-7 cells cultured in DMEM + 10% fetal bovine serum, Harrill Lab (AID 2284010)
Procedure, shortened: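 PI exclusion, high-content imaging; 8-pt dilution series, 6 h exposure; bidirectional fit vs DMSO (neg. ctrl/baseline); gain of signal = loss of membrane integrity.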

[15] = CCTE_Harrill_HTTr_Apoptosis_MCF7: CCTE's 6-hour Apoptosis Assessment for the High-Throughput Transcriptomics (HTTr) Platform, in MCF-7 cells cultured in DMEM + 10% fetal bovine serum, Harrill Lab (AID 2284011)
Procedure, shortened: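 Apoptosis in MCF-7 cells grown in DMEM with 10% fetal bovine serum was scored after a six hour exposure by high content imaging of caspase-3/7 activation (CellEvent Caspase 3/7 Green), with DMSO serving as negative control and baseline.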

[16] = CCTE_Harrill_HTTr_CellCount_MCF7: CCTE's Cell Proliferation Assessment for the High-Throughput Transcriptomics (HTTr) Platform, Harrill Lab (AID 2284012; active = hit-call score of the fitted dose curve at least 0.9, where 1 is the maximum;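 note: count of Hoechst-stained nuclei per well by high-content imaging in MCF-7 cells; cells exposed to compound for six hours; intended direction is loss of nuclei count meaning fewer cells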)
Procedure, shortened: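 Readout: Hoechst nuclear count by high-content imaging. MCF-7, 8-point dilution series, 6 h exposure. Bidirectional fit vs DMSO baseline.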

[17] = molecular target: Estrogen receptor (Homo sapiens) (UniProt P03372); assay: CCTE_Deisenroth_AIME_96WELL_LUC_Active: CCTE's 96-well Estrogen Receptor Transactivation Assay with AIME metabolic competence (ERTA luciferase; metabolism positive), Deisenroth Lab (AID 2284023; active = hit-call score of the fitted dose curve at least 0.9, where 1 is the maximum)
Procedure, shortened: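 Metabolism-positive mode: induced rat hepatic S9 in alginate microspheres conditions test solutions (0.002 - 200 uM, 10 points) for 2 hours. VM7Luc4E2 ER luciferase reporter cells then exposed 24 h; positive-direction fit against 17beta-estradiol, n=4 typical.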

[18] = molecular target: Estrogen receptor (Homo sapiens) (UniProt P03372); assay: CCTE_Deisenroth_AIME_96WELL_LUC_Inactive: CCTE's 96-well Estrogen Receptor Transactivation Assay without AIME metabolic competence (ERTA luciferase; metabolism negative), Deisenroth Lab (AID 2284025; active = hit-call score of the fitted dose curve at least 0.9, where 1 is the maximum)
Procedure, shortened: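 Metabolism-negative arm: chemicals (0.002–200 uM, 10 points) incubated 2 h with alginate-water microspheres, then medium moved onto VM7Luc4E2 cells for 24 h luciferase read-out. Positive direction vs 17beta-estradiol; n≥4 experiments.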

[19] = CCTE_Deisenroth_AIME_96WELL_CTox_Active: Cytotoxicity Assessment (CTOX) in CCTE's 96-well Estrogen Receptor Transactivation Assay with AIME metabolic competence (metabolism positive), Deisenroth Lab (AID 2284028; active = hit-call score of the fitted dose curve at least 0.9, where 1 is the maximum)
Procedure, shortened: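 Cytotoxicity in VM7Luc4E2 breast cells after 24 h exposure to medium from a 2 h metabolic pre-incubation with induced rat hepatic S9 in alginate microspheres; fluorescent live-cell protease readout, 10-point series 0.002–200 uM, n=4.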

[20] = molecular target: Ratio of Nucleoli Translocation and Cytoplasm, AR (gene 367) (UniProt P10275); assay: UPITT_HCI_U2OS_AR_TIF2_Nucleoli_Cytoplasm_Ratio_Agonist: University of Pittsburgh U2OS Androgen Receptor-Transcriptional Intermediary Factor 2 (AR-TIF2) Agonism High Content Imaging Assay for Ratio of Nucleoli Translocation and Cytoplasm (AID 2284000; active = hit-call score of the fitted dose curve at least 0.9, where 1 is the maximum;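 note: hits raise the red nucleolar to cytoplasm ratio above vehicle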)
Procedure, shortened: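 Primary screen at 20 uM final (0.2% DMSO), then triplicate confirmation and dose-response from 0.195 to 50 uM final (0.5% DMSO). Cells: U2OS with AR-RFP and TIF2-GFP. Endpoint is the nucleoli/cytoplasm red-fluorescence ratio, gain-of-signal vs DMSO.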

Measured: AC50

Sequence of Ratio of Nucleoli Translocation and Cytoplasm, AR (gene 367) (P10275 whole entry, looked up): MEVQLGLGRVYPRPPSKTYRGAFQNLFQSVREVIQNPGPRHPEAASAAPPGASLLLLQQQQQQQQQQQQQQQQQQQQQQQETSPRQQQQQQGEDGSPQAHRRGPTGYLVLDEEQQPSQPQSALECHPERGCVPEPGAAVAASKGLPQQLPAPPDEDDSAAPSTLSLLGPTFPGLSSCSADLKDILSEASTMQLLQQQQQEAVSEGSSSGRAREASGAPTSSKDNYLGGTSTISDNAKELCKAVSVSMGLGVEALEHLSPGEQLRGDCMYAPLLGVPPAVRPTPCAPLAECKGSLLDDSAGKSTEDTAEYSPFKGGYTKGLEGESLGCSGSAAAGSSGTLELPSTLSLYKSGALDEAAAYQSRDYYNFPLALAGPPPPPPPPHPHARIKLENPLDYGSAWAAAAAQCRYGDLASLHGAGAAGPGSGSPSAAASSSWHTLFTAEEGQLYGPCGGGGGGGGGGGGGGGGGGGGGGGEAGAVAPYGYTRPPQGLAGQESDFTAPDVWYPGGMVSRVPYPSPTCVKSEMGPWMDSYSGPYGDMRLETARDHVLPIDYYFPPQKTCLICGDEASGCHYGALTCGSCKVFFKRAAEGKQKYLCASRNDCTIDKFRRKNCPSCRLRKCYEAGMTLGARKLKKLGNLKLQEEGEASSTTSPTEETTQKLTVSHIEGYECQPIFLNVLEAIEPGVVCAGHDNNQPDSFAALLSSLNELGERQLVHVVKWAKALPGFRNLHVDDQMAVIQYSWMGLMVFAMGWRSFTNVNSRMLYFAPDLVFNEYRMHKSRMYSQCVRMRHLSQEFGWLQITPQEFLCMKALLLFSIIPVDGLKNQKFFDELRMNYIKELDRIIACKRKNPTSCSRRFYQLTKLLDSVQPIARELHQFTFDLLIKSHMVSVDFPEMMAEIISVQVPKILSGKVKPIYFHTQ
Sequence of Estrogen receptor (Homo sapiens) (P03372 whole entry, looked up): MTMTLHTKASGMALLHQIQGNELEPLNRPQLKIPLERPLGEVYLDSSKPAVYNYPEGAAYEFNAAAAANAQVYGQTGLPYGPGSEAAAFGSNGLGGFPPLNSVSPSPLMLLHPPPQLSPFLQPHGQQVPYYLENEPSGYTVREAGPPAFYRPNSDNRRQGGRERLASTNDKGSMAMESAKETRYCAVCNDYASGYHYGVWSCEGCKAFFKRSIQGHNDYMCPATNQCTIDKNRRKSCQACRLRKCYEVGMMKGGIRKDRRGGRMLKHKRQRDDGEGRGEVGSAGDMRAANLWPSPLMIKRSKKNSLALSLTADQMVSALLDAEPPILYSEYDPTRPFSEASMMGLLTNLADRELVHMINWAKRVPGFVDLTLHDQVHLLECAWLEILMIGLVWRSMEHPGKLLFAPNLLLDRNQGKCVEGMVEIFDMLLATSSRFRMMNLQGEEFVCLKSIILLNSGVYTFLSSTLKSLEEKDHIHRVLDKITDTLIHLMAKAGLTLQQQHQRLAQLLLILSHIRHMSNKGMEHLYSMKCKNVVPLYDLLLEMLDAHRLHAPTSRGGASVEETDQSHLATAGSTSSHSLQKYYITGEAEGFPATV

Nc1cccc(N)n1
active: [1] 3.19 nM | [2] 3 nM | [4] 15.4 nM | [6] 3 nM | [7] 3 nM | [8] 11.7 nM | [9] 3.18 nM | [12] 3 nM
inactive: [3] | [5] | [10] | [11]

COc1ccc(C(=O)c2ccccc2)c(O)c1
inactive: [13] | [14] | [15] | [16] | [19]
active: [17] 12600 nM | [18] 18500 nM

N#Cc1ccc(C(c2ccc(C#N)cc2)n2cncn2)cc1
inactive: [20] | [14] | [15]

O=C(O)c1ccc2c(c1)C(=O)OC2=O
inactive: [13] | [14] | [15]

Cc1c(C(=O)c2c[nH]n(C)c2=O)ccc(S(C)(=O)=O)c1C1=NOCC1
inactive: [1] | [14] | [15] | [16] | [2] | [3] | [4] | [5] | [6] | [7] | [8] | [9] | [10] | [11] | [12]

c1ccc2c(c1)[nH]c1ccccc12
inactive: [13] | [20] | [14] | [15]
